Test results taken from PubChem BioAssay AID743286 (National Center for Advancing Translational Sciences (NCATS), 2014).
In all, about 1,100 compounds went through this assay and about 340 (31%) were called active. Roughly 40% stayed inconclusive and do not appear here. Calls follow the shape of the dose curve; as a rule, active = well fitted inhibition curve with a large enough effect; inconclusive = small, poorly fitted or top-dose-only effect; inactive = flat fitted curve, though single readings scatter. The list is a sample of the results.

Molecular target: Phosphatidylinositol 5-phosphate 4-kinase type-2 alpha (Homo sapiens) (UniProt P48426)
Sequence (P48426 whole entry, looked up): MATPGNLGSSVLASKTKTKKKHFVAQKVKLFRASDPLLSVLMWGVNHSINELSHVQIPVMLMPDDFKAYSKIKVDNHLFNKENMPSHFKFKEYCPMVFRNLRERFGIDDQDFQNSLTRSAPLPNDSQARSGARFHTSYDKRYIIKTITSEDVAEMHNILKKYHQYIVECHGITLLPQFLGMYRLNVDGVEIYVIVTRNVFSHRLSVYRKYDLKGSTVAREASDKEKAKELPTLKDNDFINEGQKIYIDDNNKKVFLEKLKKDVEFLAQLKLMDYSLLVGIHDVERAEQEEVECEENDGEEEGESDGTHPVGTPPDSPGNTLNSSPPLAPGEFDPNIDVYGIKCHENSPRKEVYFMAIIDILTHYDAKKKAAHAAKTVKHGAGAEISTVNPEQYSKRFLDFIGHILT
Test: qHTS for Inhibitors of PI5P4K: Confirmation in Primary Assay; also: nearly all actives have a fitted effect of over 65% in size
Settings: PI5P4Kalpha enzyme, ADP-Glo luminescence, 60 min; series mostly up to 76.9 µM; activity change, negative = inhibition: at the top concentration
Excerpt: In addition to finding PI5P, we discovered the type II phosphatidylinositol 5-phosphate 4-kinase (PI5P4K) family (alpha, beta, gamma isoforms) that catalyze the conversion of PI5P to PI(4,5)P2. Alternatively, PI(4,5)P2 can also be synthesized through phosphatidylinositol-4-phosphate (PI4P) by the type I phosphatidylinositol 4-phosphate 5-kinases (PI4P5K). These PI5P4K enzymes therefore represent one way by which cells can regulate endogenous PI5P levels and play important roles in insulin signaling and in stress responses. […] A qHTS PI5P4K-alpha ADP-Glo assay was developed to identify specific modulators of human PI5P4K, phosphatidylinositol-5-phosphate 4-kinase (Type II PIPK). This assay was screened against the MLSMR containing ~400,000 small molecules (PubChem AID 652105). To confirm that the hits were not interacting with the detection enzyme system, a 1536-well counterscreen against the ADP-Glo kit (Promega) was utilized, as described in Davis et al., 2013 [1]. Davis et al., PLoS One. 2013;8(1):e54127. NIH Chemical Genomics Center [NCGC] NIH Molecular Libraries Probe Centers Network [MLPCN] MLPCN Grant: MH096575 Assay Submitter (PI): Atsuo Sasaki, Beth Israel Deaconess Medical Center
2 microL of PI5P4Kalpha/substrate buffer (columns 1-2, 5-48) are dispensed into Greiner white solid bottom 1536-well assay plates; column 3 receives only PI5P4Kalpha buffer as 0x substrate controls; column 4 receives only substrate buffer as 0x PI5P4Kalpha controls. Final assay buffer consists of 0.038 M HEPES pH 7.4, 0.28 mM EGTA, 0.1% CHAPS, and 5% DMSO (final concentration). Compounds are then transferred via Kalypsys pin tool equipped with 1536-pin array (10 nL slotted pins, V&P Scientific, San Diego, CA). Following addition of compound, 1 microL of ATP (5 microM final concentration, all columns) is added to initiate the reaction. ATP is diluted in an assay buffer consisting of 0.02 M HEPES pH 7.4, 60 mM MgCl2, 15 microM ATP, and 0.1% CHAPS. The plates are then incubated at room temperature for 60 minutes. ADP-Glo reagent 1 is added (2 microL) and plates incubated for 45 minutes, before ADP-Glo reagent 2 (4 microL) is added and plates incubated for 30 minutes. They are then transferred to a ViewLux high-throughput CCD imager (PerkinElmer) wherein single end-point measurements of luminescence are acquired using a clear filter.
% is scaled to controls: 0 for no effect and ±100 for the full control effect; potency is read from the fitted curve at half-maximal effect.

Row | SMILES | Potency | activity change, negative = inhibition
1 | CC(C)NCC(O)c1ccc(C2CCCC2)cc1 (stereo not given) | – | -0.799% (inactive)
2 | N#CC1c2ccccc2-n2nncc2CN1Cc1cc(Cl)cc(Cl)c1 (stereo not given) | – | -12.5% (inactive)
3 | COC(=O)C1=C(c2ccc(F)cc2F)C[C@@H]2CC[C@H]1N2C(=O)NC1Cc2ccccc2C1 | – | -0.214% (inactive)
4 | COc1ccc(C(=O)C2CCCN(Cc3ccon3)C2)c(OC)c1 (stereo not given) | – | -2.13% (inactive)
5 | CCC(=O)Oc1ccc(C(=O)Nc2cccc(C(=O)c3ccccc3)c2)cc1 | 8.91 µM (active) | –
